The results in this text go back to PubChem BioAssay AID1508600 (Functional Genomics Laboratory (NCATS/FGL), 2020).

The whole screen tested about 53,000 sequences, of which about 3,700 (7%) were called active.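 How the source made its calls: active means gene knockdowns whose robust z-score for IL-1 alpha signal is at least 2 or at most -2, so actives lie on both sides; inactive means the rest.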 Only a selection was taken, and actives are over-represented in it overall.

A short description of this assay: Components of the Cytosolic LPS Sensing Pathway: Gene Identification via Genome-wide siRNA Screen.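 Further: robust z of the log signal after scaling to non-targeting control siRNA wells of the plate.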 Conditions: RAW264.7 macrophages, IL-1a HTRF, actives lie on both sides, screened at 100 nM (by protocol), cells primed 5 h with Pam3CSK4 first. The method in brief:
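Cells (RAW264.7, 1×10^4 per well) were transfected with siRNA at 100 nM and cultured 48h at 37 degrees C. Pam3CSK4 was added for 5 hours; LipidA transfection followed for 24 hour. IL-1a was then measured by HTRF.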
On the technique in general: In TR-FRET formats the signal depends on donor and acceptor labels being close together.
Regarding GGAGAAAAGCAAUAAUGAATT against Klf12, the z-score is -1.07 (inactive).

As to CGAAGUUACGAGCAUCCACTT against Crhr2, the z-score was 3.81 (active).

Regarding GGCAAUGGUUCAGCAGUGGTT against Eef1e1, the z-score was -0.564 (inactive).

Consider GCCUUAAGAGAUGUAUUUCTT against Vmn1r33, for which the z-score was -0.042 (inactive).

Regarding GGAACCCUUUUCAAAAGAGTT against Bclaf3, the z-score was 0.112 (inactive).

As to GCGAUUCUGUAAAGAGCGCTT against Nme1, the z-score is 1.9 (inactive).

GGAAGAUUUGUUCUAUACUTT against Epgn: the z-score was 0.593 (inactive).

As for CCCUGUAACCAAUAAGAAGTT against Snrpa1, the z-score is -0.401 (inactive).

As for CGACAAGAAGACUUCGAAUTT against Mnt, the z-score was -1.28 (inactive).

With GGUCACAAAGAAGAAUCACTT against Heg1, the z-score is -2.31 (active).

Consider GGUUCAGACAAGCAUCUAGTT against Sbp, for which the z-score was -1.04 (inactive).

GGAAGAAAGAAUUGAACUUTT against Add3: the z-score is 1.02 (inactive).

With UAUCGUCCACAACUACUCATT against Epn1, the z-score was 1.14 (inactive).

On to GGGCAAACCUUCUAAACUATT against Ttpa, for which the z-score is 0.505 (inactive).

Take CCUAGACGUGACUUAAUAUTT against Rabggtb: the z-score is 2.09 (active).

Consider GCUGAUGACCACUGAGUUUTT against Tsr2, for which the z-score was 1.34 (inactive).

On to GGCCCAUCCCACAAUGAUATT against Atg9b, for which the z-score is -0.998 (inactive).

Turning to CCAAGAAAGACAGUAACUATT against 4930432K21Rik, the z-score is -0.986 (inactive).

In the case of GGGUGAAGGUGAAUAUUUATT against Esm1, the z-score was -1.12 (inactive).

Consider GGAAUUCUCUAUACCAAGATT against P2ry10b, for which the z-score is 0.51 (inactive).

CGAGGAGUGGUAUUUUUACTT against Slc34a1: the z-score was 0.0248 (inactive).

GGAAGGUUGUAAGUUUAAATT against Krtap14: the z-score was 2.12 (active).

Regarding GGAUCCAGAAAGUCCAGAUTT against Nt5c3b, the z-score was 0.918 (inactive).

GGCUGCUAAUUGGAUUUUUTT against Ccnj: the z-score is -0.936 (inactive).

On to GGCAGACGGUAAUAAACAUTT against Ralgapb, for which the z-score is -1.08 (inactive).

In the case of CCUGAAAACCAUGCAAUACTT against Tas2r125, the z-score was -2.37 (active).

As for GCAAGUUAACCAGACCCAATT against Mro, the z-score is 0.709 (inactive).

GGAGAAAAAGAGAUAAGGUTT against Ppp2r2b: the z-score was -0.893 (inactive).

GGAGACUUUGAAAAAAGACTT against Mrps31: the z-score was 0.5 (inactive).

Turning to GGAAAAGCCUACUUCAAAATT against Efcab7, the z-score is 0.9 (inactive).
